# Most compounds without a hit are left out; they make up all but 12% or so of the library.
# PLK1 PBD block – inhibitors of human PLK1 polo-box domain binding; Potency, µM, for the others: max response, negative = inhibition, most hits filed as inhibitors; hit rate 2.8% among 360,000; P53350; Plk1 PBD binding of FITC phosphopeptide, fluorescence polarization; also: series mostly up to about 57 µM; % is scaled to controls: 0 for no effect and ±100 for the full control effect; nearly all actives have a fitted effect of over 65% in size
# Target sequence (P53350 whole entry, looked up, the tested form may be a part): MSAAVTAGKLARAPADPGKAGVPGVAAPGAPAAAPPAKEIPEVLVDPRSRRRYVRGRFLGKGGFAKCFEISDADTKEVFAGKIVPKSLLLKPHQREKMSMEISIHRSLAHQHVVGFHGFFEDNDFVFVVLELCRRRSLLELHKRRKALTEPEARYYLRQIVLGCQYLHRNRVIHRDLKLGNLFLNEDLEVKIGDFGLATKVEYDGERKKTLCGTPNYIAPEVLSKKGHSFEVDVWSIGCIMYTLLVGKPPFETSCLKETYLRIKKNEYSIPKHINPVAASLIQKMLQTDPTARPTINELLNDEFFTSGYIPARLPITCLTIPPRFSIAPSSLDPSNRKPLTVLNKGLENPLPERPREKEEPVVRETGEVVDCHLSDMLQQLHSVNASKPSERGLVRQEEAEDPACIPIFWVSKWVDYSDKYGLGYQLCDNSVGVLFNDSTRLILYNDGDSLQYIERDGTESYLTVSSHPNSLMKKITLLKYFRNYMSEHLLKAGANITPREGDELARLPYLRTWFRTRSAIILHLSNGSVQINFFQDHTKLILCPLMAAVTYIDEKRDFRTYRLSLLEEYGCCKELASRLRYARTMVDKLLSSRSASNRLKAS
# JMJD2A Tudor inh – JMJD2A Tudor domain (human) inhibition. hit rate 4.4% among 390,000. Potency, µM (titrated, usually from 114 µM), for inactives: top-dose activity change, negative = inhibition, usual class: inhibitors. O75164. AlphaScreen JMJD2A-Tudor / H3K4me3 peptide binding; also: % is scaled to controls: 0 for no effect and ±100 for the full control effect; nearly all actives have a fitted effect of over 50% in size
# Sfp inh – Sfp phosphopantetheinyl transferase inhibition; Potency, µM, for inactives: largest response in the series, negative = inhibition, most hits filed as inhibitors; Biochemical Sfp PPTase activity, qHTS; hit rate 3.5% among 310,000; AID 1490; Q9F4F7;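 also: the enzyme is Sfp with the accession as filed and its product quenches rhodamine fluorescence; 0% = enzyme reaction without inhibitor and -100% = no enzyme wells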
#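 Buffer: 50 mM Hepes-Na pH 7.6, 10 mM MgCl2, 0.01% Nonidet P-40, 0.01% BSA. Enzyme 15 nM, pre-exposed to compound 15 min; substrates then added and fluorescence change tracked over 30 min.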
# G9a inh – inhibitors of human histone lysine methyltransferase G9a; Potency, µM (series often up to 102 µM), without a hit: at the highest dose activity, negative = inhibition, most hits filed as inhibitors; hit rate 8.8% among 350,000; G9a H3K9 monomethylation, AlphaScreen, 2 h; also: % is scaled to controls: 0 for no effect and ±100 for the full control effect; nearly all actives have a fitted effect of over 75% in size
#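 Readings reflect AlphaScreen signal from monomethyl-H3K9 antibody detection. HMT at 20 nM; substrate b-H3K9 500 nM; cofactor SAM 20 uM; 2 h RT reaction; compounds tested as titrations in qHTS with 15 min preincubation.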
# BAZ2B block – blocks human BAZ2B; Q9UIF8; AlphaScreen BAZ2B-H3K14Ac peptide displacement; Potency, µM (doses to about 114 µM), for the others: at the top dose activity change, negative = inhibition, actives largely listed as inhibitors; hit rate 4.4% among 360,000; AID 504333; also: % is scaled to controls: 0 for no effect and ±100 for the full control effect; nearly all actives have a fitted effect of over 60% in size
#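 AlphaScreen displacement: compounds (up to 110uM) incubated 30 min at room temperature with a preformed 50 nM BAZ2B/50 nM biotinylated H3K14Ac peptide complex in PBS pH 7.4 with Tween-20. Donor and acceptor beads at 10 ug/mL final added, 20 min light-protected before reading.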
# HP1b chromo inh – HP1-beta chromodomain-methylated histone interaction inhibition | AlphaScreen HP1-beta / biotin-H3K9me3 peptide binding | Potency, µM (titrated, usually from 114 µM), for the others: at the top dose activity change, negative = inhibition, most hits filed as inhibitors | P83916 | hit rate 0.56% among 390,000; also: nearly all actives have a fitted effect of over 70% in size
#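 AlphaScreen: HP1-beta (50 nM) preformed 30 min with biotin-H3(1-18)K9me3 peptide (50 nM) in PBS pH 7.4, 0.01% Tween-20. Compound added for 30 min at RT, then streptavidin donor/nickel chelate acceptor beads (10 ug/mL) for 30 min.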
# The depositor's hits bear a star; ? = inconclusive; / = not tested or not shown; [ ] = dose if it differs, or a comment. Calls follow the shape of the dose curve; as a rule, active = well fitted curve in the direction sought with a large enough effect; inconclusive = small, poorly fitted or top-dose-only effect, or another doubt; inactive = no such curve, though single readings can be large; an effect the other way counts as inactive or inconclusive. Potency is read from the fitted curve at half-maximal effect.
SMILES,PLK1 PBD block,JMJD2A Tudor inh,Sfp inh,G9a inh,BAZ2B block,HP1b chromo inh
COc1ccc2c(c1)CCc1sc(NC(=O)c3ccco3)nc1-2,?,-30%,?,40µM*,-34%,-16%
Cc1cccc(NC(=S)NNC(=O)c2ccco2)c1,-17%,-18%,0%,-9%[12.7 µM],-6%,2%
CC(=O)N1CCN(CC(=O)c2ccc(Br)cc2)CC1,-6%,-12%,-4%,2µM*,-4%,61%
COc1ccc(CCNCCN2CCOCC2)cc1,8%,20µM*,?,3.5µM*,25µM*,?
COc1ccc(C(=O)NCc2nnc(SCC(=O)c3ccc(F)cc3)n2C)cc1OC,-15%,-3%,/,-2%[0.501 µM],9%,13%
Cc1cc2cc(CN(CCCN3CCOCC3)C(=O)NC3CCCCC3)c(=O)[nH]c2cc1C,-2%,-21%,45µM*,14µM*,7%,10%
Cc1ccc(CNC(=O)CCS(=O)(=O)c2ccc(Br)s2)o1,?,-21%,40µM*,?,2%,-24%
COc1ccc(-c2nc3cnc(Nc4cccc(OC)c4)nc3n(C[C@H]3CCCO3)c2=O)cc1,/,/,-14%,0%[0.501 µM],/,/
O=C(O)c1c(-c2ccccc2)cnc2ccccc12,8%,/,/,/,/,/
O=C(OCCCOC(=O)c1ccc(Br)o1)c1ccc(Br)o1,-7%,99%,/,-29%,28%,79%
COc1ccccc1-n1c(SCC(=O)c2ccc(O)cc2O)nc2cc([N+](=O)[O-])ccc21,-15%,25µM*,1%,?,?,-17%
CC(C)CC(=O)Nc1nnc(S(=O)(=O)N(CC(C)C)c2ccccc2)s1,/,-5%,/,18%[59 µM],?,29%
CCc1ccc(N2CC(C(=O)N3CCN(c4ccc([N+](=O)[O-])cc4)CC3)CC2=O)cc1 (stereo unspecified),-14%,/,/,/,/,/
CN(C)c1ccc(C(=O)N/N=C/c2ccccn2)cc1,1%,-24%,?,7.9µM*,6%,41%
CCC(C)(C)NC(=O)CCn1c(-c2ccccc2)cc(C(C)=O)c1C,-4%,-17%,-4%,-22%,50µM*,6%
CC(=O)N1CCc2[nH]c3ccccc3c2C1,-11%,-10%,13%,-38%,-36%,0%
COc1ncc2nc(-c3ccc(F)cc3)c(=O)n(-c3ccccc3)c2n1,/,/,11%,7%[0.501 µM],/,/
Cc1ccc(C(=O)O)cc1NC(=O)CCc1ccccc1,17µM*,?,19%,5%,-28%,-6%
O=C(O)c1nc(-c2ccccc2)n(-c2ccccc2)n1,1%,-13%,8%,?,0%,29%
COc1cccc(-n2nnnc2S(C)(=O)=O)c1,7.5µM*,-10%,-27%,?,-1%,37%
Cc1noc(C)c1C(=O)OCC(=O)NCc1ccc(Cl)cc1,-6%,-4%,/,13%[12.7 µM],0%,38%
CC(=O)N1N=C(c2ccco2)CC1c1ccc(Br)cc1 (stereo unspecified),-3%,-17%,0%,?,-5%,-4%
O=C(CNc1cc(S(=O)(=O)N2CCOCC2)ccc1N1CCCC1)N1CCc2ccccc21,-1%,?,5%,35µM*,?,-11%
N#CCCS(=O)(=O)c1nnnn1-c1ccccc1,/,/,?,?,-1%,/
O=C(O)C1CCCCC1C(=O)N1CCCC1 (stereo unspecified),3%,-1%,27%,7%,-1%,40%
SMILES,PLK1 PBD block,JMJD2A Tudor inh,Sfp inh,G9a inh,BAZ2B block,HP1b chromo inh
CC(=O)N(Cc1ccccn1)Cc1ccco1,4%,30%,-19%,/,0%,23%
CCN(CC)C(=O)Cn1c(=O)n(CCCC(=O)NCc2ccccc2)c(=O)c2sccc21,3%,-1%,17%,-30%,-13%,18%
Cc1cccc(Nc2nc(Cl)ncc2F)c1C,-6%,-10%,16%,3%[0.501 µM],-15%,55%
COc1ccc(NCc2cc3cc4c(cc3n(CC(=O)Nc3cc(C)ccc3C)c2=O)OCCO4)cc1,/,-8%,/,-25%[59 µM],-17%,33%
COC(=O)c1c(-c2ccccc2)csc1NC(=O)C1CC=CCC1C(=O)O (stereo unspecified),-2%,50µM*,-6%,45µM*,?,?
O=C(Nc1ccc(N2CCCCC2)c(Cl)c1)c1ccc(N2CCOCC2)c([N+](=O)[O-])c1,-11%,?,6%,-11%[0.501 µM],6%,-31%
COc1cc(C2C3=C(CC(c4ccco4)CC3=O)Nc3ccccc3N2C(C)=O)cc(OC)c1OC (stereo unspecified),-12%,?,18µM*,?,?,11%
O=C(NCCc1cccc(Cl)c1)c1cccc(-n2cnnn2)c1,1%,-3%,/,45µM*,-1%,20%
O=S(=O)(c1cccc(-c2n[nH]c(=S)o2)c1)N1CCOCC1,27µM*,?,25µM*,14µM*,-13%,-22%
CC(C)NC(=O)Nc1cccc2c1O[C@H](CN(C)S(=O)(=O)c1ccccc1)[C@@H](C)CN([C@H](C)CO)C2=O,-5%,-6%,/,/,/,82%
CC(=O)Nc1nnc(-c2ccco2)o1,-5%,4µM*,-23%,7%,?,8%
O=C(N/C(=C\c1ccccc1)C(=O)N1CCN(CCO)CC1)c1ccccc1,-9%,-10%,-1%,-23%,-1%,-1%
Cc1ccccc1S(=O)(=O)NCc1ccc(N2CCN(C)CC2)cc1,3%,-9%,12%,4%,-9%,35%
Cc1ccc(SCc2cc(=O)[nH]c(/N=C(\N)Nc3ccc(C)c(C)c3)n2)cc1,-7%,-20%,11%,13%,-30%,6%
Cc1noc(C)c1COc1ccccc1C(=O)N1CCN(S(=O)(=O)c2ccccc2F)CC1,2%,0%,/,?,-2%,27%
COc1cccc(OCCOc2ccccc2[N+](=O)[O-])c1,-1%,40%,/,/,/,103%
C#CC1CN(Cc2ccccc2)CC(C#C)N1C (stereo unspecified),30µM*,-20%[57.1 µM],1%,7%[12.7 µM],?,0%
CCOCCCn1c(SCC(=O)Nc2ccc(F)cc2)nc2c(sc3ccccc32)c1=O,/,-18%,/,7%[59 µM],3%,9%
CNCCCCOc1ccc(C(C)(C)C)cc1Cl,-14%,5.6µM*,-7%,14µM*,?,?
CCOC(=O)c1ccc(NC(=O)CN(Cc2ccc(C)cc2)S(=O)(=O)c2ccc(C)cc2)cc1,/,-12%,/,15%[59 µM],3%,40%
O=C(Nc1ccc([N+](=O)[O-])cc1Cl)c1cc(Cl)cc(Cl)c1O,/,45µM*,/,/,/,-28%

# Source: PubChem BioAssay
